Assays:
Experiment in all cases: log2 ratio of Biotin-Ahx-Ub-VS probe labelling (fragment/DMSO); higher = less target engagement (more negative = stronger competition), active = hit call of the paper (q ≤ 0.05, log2 ratio ≤ -1)
Conditions in all cases: compound concentration: 200 uM; treatment time: 3 h
[1] = target: USP16 (UniProt Q9Y5T5)
Outline: (§1)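 Labelled DUBs were enriched with NeutrAvidin, digested with LysC and trypsin, and run by diaPASEF LC-MS/MS. The labelling used Biotin-Ahx-Ub-VS at 0.5 µM final for 1 h on HEK293T lysate (495 µg per sample) previously treated in triplicate with fragment at 200 µM or vehicle for 3 h. Values are average log2 fragment/vehicle ratios by unpaired t-test on global-median-normalised Spectronaut quantities of proteins with ≥2 unique peptides.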

[2] = target: T1, USP19 (UniProt O94966)
T1 sequence (whole entry): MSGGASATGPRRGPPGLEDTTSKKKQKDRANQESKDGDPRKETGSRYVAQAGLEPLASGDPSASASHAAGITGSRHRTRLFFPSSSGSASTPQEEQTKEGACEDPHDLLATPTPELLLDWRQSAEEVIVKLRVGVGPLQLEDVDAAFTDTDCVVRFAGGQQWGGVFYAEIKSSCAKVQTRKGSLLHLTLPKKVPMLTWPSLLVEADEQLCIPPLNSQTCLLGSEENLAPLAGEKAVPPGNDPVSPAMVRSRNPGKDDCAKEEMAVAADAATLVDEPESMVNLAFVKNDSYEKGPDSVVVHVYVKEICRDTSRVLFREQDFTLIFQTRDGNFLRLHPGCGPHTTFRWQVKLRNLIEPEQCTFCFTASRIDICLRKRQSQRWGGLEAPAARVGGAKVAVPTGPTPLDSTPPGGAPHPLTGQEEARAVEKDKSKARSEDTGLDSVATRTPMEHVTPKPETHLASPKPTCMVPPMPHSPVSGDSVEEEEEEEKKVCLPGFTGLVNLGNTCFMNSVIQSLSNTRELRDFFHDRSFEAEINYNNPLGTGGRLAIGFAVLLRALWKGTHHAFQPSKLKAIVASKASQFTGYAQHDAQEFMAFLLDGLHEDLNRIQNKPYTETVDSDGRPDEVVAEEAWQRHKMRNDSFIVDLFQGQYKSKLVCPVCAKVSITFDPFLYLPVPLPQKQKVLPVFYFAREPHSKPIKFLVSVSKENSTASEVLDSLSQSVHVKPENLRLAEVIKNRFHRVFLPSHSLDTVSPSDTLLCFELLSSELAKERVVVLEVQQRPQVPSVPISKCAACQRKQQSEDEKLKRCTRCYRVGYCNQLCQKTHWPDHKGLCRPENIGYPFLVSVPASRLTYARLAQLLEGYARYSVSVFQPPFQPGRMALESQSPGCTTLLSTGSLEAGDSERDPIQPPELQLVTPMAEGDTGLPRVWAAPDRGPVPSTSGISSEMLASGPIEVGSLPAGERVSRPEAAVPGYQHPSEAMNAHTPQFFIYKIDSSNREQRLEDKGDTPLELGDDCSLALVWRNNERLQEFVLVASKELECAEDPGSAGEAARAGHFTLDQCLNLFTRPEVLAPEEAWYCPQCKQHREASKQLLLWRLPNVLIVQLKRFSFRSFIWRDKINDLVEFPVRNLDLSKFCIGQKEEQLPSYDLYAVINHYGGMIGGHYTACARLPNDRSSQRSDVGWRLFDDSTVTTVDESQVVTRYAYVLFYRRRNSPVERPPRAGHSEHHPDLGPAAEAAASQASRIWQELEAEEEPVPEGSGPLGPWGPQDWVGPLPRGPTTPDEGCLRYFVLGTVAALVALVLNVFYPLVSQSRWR
Outline: as §1

[3] = target: USP24 (UniProt Q9UPU5)
Chain of USP24 (Q9UPU5 whole entry): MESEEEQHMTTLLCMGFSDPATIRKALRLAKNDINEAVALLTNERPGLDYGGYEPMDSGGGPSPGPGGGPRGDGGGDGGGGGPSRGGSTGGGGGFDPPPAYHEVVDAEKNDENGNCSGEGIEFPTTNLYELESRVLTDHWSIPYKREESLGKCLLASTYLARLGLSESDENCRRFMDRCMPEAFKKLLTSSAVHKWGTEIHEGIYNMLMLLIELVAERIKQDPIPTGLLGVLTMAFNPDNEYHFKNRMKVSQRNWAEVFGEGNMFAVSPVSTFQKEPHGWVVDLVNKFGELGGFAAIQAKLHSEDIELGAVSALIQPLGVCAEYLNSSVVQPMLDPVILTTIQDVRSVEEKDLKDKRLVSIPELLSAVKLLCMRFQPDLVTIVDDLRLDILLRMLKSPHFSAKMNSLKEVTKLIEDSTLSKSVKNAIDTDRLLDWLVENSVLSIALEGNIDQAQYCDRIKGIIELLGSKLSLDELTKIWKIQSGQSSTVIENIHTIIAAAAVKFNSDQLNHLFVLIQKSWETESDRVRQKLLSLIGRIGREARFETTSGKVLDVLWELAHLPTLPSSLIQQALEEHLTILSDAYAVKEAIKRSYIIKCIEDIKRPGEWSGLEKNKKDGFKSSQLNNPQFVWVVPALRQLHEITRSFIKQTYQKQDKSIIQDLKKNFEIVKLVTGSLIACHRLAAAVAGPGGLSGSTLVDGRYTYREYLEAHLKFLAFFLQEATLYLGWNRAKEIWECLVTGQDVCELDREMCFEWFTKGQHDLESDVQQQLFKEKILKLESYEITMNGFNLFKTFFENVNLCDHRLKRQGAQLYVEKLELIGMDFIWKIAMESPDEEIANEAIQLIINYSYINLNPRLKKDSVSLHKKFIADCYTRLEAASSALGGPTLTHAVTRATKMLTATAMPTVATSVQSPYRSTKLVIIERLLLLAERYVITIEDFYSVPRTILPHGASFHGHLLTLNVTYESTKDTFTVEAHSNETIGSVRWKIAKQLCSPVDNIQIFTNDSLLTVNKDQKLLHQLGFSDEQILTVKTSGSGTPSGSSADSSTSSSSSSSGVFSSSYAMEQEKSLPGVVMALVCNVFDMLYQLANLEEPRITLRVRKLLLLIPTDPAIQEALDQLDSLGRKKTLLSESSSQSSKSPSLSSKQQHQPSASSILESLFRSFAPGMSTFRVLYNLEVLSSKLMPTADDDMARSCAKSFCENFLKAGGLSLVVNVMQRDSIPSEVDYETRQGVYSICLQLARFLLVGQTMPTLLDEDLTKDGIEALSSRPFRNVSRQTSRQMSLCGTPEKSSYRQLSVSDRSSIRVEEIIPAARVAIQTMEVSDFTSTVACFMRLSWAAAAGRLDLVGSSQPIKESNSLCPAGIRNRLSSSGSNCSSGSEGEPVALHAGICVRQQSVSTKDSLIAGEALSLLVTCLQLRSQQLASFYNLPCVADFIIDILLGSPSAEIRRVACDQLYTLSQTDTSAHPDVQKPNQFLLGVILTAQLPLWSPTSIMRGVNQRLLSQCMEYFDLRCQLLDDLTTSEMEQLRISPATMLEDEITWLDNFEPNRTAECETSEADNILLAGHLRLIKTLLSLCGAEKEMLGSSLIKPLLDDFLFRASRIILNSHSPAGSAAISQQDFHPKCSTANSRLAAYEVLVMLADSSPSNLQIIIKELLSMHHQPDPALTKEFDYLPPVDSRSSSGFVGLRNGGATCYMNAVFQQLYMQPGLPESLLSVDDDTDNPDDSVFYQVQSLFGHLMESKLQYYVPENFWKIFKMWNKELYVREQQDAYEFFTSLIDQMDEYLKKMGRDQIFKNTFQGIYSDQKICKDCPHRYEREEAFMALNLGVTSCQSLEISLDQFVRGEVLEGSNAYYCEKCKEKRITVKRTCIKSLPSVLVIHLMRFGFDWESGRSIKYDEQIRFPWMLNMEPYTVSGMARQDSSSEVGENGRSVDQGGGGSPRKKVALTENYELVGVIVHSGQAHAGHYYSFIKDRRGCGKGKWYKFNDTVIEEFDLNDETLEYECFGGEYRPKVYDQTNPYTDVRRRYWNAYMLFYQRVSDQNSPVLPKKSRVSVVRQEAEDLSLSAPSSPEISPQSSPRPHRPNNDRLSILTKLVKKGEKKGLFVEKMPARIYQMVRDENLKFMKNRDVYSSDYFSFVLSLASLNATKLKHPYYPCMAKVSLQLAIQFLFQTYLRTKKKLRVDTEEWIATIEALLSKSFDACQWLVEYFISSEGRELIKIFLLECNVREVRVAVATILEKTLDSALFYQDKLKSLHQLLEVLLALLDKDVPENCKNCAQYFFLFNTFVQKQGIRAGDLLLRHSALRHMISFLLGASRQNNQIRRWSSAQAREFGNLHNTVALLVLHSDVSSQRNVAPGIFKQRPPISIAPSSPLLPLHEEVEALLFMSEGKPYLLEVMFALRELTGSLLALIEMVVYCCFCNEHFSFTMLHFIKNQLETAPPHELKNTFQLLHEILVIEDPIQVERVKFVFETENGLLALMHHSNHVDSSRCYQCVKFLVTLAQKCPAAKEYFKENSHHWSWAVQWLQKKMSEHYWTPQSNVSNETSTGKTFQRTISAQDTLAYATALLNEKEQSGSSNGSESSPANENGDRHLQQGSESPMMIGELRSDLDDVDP
Outline: as §1

[4] = target: T2, USP25 (UniProt Q9UHP3)
T2 sequence (whole entry): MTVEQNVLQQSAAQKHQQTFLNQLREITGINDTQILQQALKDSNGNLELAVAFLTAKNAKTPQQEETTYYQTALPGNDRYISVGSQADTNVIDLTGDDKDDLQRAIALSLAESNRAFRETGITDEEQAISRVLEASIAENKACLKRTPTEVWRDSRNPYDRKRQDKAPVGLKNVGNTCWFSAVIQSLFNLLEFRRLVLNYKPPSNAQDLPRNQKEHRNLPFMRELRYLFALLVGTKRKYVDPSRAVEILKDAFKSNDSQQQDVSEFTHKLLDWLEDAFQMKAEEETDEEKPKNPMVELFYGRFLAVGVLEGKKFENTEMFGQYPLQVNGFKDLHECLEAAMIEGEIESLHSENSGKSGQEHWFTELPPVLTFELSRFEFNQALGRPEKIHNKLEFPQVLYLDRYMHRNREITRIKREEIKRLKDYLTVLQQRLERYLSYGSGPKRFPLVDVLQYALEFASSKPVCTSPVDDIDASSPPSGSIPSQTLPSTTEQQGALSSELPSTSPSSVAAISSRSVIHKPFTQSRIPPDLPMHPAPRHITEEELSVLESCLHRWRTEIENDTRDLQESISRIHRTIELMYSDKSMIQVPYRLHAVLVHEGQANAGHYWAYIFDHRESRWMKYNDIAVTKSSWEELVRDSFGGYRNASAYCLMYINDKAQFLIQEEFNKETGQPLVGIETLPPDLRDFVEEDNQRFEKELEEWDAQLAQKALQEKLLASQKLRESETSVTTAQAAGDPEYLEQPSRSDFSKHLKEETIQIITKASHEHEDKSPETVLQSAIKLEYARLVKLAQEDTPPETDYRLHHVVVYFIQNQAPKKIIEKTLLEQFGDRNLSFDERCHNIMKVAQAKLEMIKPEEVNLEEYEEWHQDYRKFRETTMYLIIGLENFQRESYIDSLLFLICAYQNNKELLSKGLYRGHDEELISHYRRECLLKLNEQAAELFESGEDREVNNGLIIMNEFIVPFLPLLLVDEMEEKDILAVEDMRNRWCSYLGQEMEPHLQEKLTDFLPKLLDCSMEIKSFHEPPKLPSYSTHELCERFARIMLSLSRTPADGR
Outline: as §1

[5] = target: T3, USP28 (UniProt Q96RU2)
T3 sequence (whole entry): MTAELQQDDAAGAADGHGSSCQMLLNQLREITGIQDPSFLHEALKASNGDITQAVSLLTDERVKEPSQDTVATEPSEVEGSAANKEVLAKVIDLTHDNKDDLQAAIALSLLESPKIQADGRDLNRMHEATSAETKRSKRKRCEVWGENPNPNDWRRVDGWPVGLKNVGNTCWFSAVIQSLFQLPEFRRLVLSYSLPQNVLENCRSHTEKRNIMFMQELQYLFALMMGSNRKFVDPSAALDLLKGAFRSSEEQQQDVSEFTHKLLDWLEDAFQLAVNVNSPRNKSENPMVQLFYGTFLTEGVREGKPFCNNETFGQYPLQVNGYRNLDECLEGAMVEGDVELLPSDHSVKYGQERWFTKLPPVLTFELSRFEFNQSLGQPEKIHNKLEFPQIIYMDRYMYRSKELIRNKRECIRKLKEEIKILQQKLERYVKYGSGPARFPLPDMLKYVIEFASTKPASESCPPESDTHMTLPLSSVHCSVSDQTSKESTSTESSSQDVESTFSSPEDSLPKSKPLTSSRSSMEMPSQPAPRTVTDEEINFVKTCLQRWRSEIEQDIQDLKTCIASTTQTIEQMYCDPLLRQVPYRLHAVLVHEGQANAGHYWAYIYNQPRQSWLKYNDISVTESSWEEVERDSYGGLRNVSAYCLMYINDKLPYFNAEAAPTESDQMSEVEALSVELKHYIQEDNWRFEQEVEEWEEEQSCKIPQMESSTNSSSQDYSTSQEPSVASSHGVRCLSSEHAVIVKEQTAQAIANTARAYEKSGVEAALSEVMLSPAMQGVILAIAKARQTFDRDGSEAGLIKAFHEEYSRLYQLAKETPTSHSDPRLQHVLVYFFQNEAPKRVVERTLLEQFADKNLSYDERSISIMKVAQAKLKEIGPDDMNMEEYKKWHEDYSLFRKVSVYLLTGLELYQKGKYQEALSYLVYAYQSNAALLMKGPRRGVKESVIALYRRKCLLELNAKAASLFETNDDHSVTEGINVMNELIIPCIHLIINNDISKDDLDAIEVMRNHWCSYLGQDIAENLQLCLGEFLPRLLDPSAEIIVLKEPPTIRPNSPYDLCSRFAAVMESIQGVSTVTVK
Outline: as §1

Measured: log2 ratio of Biotin-Ahx-Ub-VS probe labelling

Chain of USP16 (Q9Y5T5 whole entry, looked up, the tested form may be a part): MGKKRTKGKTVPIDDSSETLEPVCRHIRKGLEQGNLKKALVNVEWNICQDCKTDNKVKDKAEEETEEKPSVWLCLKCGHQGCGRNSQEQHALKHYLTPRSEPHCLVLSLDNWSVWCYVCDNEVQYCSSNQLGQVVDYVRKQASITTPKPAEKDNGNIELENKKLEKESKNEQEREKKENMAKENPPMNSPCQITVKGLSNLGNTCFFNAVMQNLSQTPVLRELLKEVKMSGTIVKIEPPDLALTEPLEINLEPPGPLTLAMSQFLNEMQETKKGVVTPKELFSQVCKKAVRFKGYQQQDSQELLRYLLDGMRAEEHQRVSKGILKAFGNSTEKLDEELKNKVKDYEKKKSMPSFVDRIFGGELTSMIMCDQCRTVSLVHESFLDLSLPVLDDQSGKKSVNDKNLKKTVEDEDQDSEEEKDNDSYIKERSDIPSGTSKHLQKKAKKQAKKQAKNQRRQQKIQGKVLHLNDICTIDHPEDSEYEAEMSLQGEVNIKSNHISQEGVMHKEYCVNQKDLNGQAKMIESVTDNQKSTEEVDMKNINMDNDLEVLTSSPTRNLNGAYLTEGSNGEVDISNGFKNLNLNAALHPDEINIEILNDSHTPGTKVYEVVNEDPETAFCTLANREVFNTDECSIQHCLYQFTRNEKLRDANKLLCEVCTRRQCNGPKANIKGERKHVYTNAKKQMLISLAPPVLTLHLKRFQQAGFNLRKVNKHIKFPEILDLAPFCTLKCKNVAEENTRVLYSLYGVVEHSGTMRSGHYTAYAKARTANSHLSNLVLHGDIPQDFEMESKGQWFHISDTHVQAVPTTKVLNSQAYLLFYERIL

O=C(CCl)N1CCCC1c1ccsc1 (stereo not given)
inactive: [1] -0.254 | [2] -0.475 | [3] -0.738 | [4] -0.456 | [5] -0.704
